An excerpt weighted towards active compounds, which were near 0.76% of everything screened.
PrP 5UTR inh: inhibition of PrP 5' UTR reporter expression. cell-based PrP 5' UTR mRNA reporter, plate reader. inhibition, % (no concentration beside the values). hit rate 0.35% among 340,000; in the data active = inhibition above about 52%; also: 0 = median of the neutral control wells
UGM FP inh: M. tuberculosis UGM enzyme inhibitors, primary screen, biochemical, fluorescence polarization, single point. inhibition, % at 10 µM. AID 504406, 2011. hit rate 0.06% among 320,000. purified UGM, fluorescence polarization probe displacement; in the data active = inhibition above about 10%, passing the limit was not always enough; inconclusive = no clear call, values can overlap the other calls
Mtb betalactam: beta-lactam sensitization of Mtb H37Rv, H37Rv | M. tuberculosis H37Rv growth with meropenem, percent inhibition | inhibition, % at 25 µM | hit rate 0.27% among 330,000 | AID 434955, 2010; call rule not given here;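 also: growth measured after seven days incubation then overnight dye step; 0% = bacteria only wells and 100% = bacteria with antibiotic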
Rv3671c protease: Rv3671c serine protease inhibitors, primary screen, biochemical, fluorescence polarization, M. tuberculosis H37Rv; P9WHR9; inhibition, % at 5.96 µM; hit rate 0.048% among 320,000;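 also: extracellular domain of Rv3671c used as enzyme; 0% = enzyme with DMSO and 100% = no enzyme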
Target sequence (P9WHR9 whole entry, looked up, the tested form may be a part): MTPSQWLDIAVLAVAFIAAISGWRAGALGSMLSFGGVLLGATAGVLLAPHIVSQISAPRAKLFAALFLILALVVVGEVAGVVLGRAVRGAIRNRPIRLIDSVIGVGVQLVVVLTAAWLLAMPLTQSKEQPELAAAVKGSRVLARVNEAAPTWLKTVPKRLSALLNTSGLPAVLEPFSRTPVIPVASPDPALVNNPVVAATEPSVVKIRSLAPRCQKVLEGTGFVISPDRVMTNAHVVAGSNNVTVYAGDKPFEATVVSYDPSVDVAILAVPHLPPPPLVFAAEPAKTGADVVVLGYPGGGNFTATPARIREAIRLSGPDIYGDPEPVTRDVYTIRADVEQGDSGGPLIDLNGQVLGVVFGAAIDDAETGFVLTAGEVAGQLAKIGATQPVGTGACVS
BH1578 lux ind: inducers of Vibrio cholerae quorum light production without autoinducers, primary screen, BH1578 luxS cqsA deficient, single point; V. cholerae BH1578 lux reporter, luminescence, 6 h; activation, % at 18.7 µM; hit rate 0.16% among 350,000; in the data active = activation mostly above about 9.7%, no sharp cut-off; inconclusive = no clear call, values can overlap the other calls; inactive = mostly below about 3.7%
FadD28 FP inh: inhibitors of FadD28 bisubstrate probe binding, primary screen, biochemical, fluorescence polarization, single point | hit rate 0.22% among 360,000 | Mycobacterium tuberculosis FadD28 fatty-acid-AMP ligase | inhibition, % at 12.5 µM; in the data active = inhibition above about 8.5%, passing the limit was not always enough; inconclusive = no clear call, values can overlap the other calls
Rv3671c cf: Rv3671c serine protease inhibitors, retest, confirmation, biochemical, fluorescence polarization, M. tuberculosis H37Rv. hit rate 40% among 140. inhibition, % at 5.96 µM. shares compounds with Rv3671c protease
Numbers without * were called inactive; i = inactive; u = inconclusive; x = no result given. Rule as the data show it, unless noted: active = inhibition above about 38%; inactive = the rest.

SMILES	PrP 5UTR inh	UGM FP inh	Mtb betalactam	Rv3671c protease	BH1578 lux ind	FadD28 FP inh	Rv3671c cf
COc1ccc(Cl)cc1C(=O)OCC(=O)N(CC(C)C)c1c(N)n(Cc2ccccc2)c(=O)[nH]c1=O	-7	-1	-9	3	i	-1	x
COc1ccc(CC(=O)Nc2ccc(S(=O)(=O)NC(C)C)cc2)cc1	-6	-4	-7	5	0	0	x
CCOC(=O)NC(=O)/C(C#N)=C\Nc1sccc1C(=O)OC	-39	5	-7	41*	i	1	2
C/C(=N\N=C(/N)SC1CC(=O)N(c2ccc(Br)cc2)C1=O)c1cccs1 (stereo not drawn)	-83	0	99	-59	-7	10*	x
CC(=O)c1c(OC(=O)c2ccco2)c2ccccc2n1C	-14	-1	10	74*	i	-2	77*
COC(=O)c1ccc(Oc2nc(N3CCCCC3)nc(N3CCOCC3)n2)cc1	-21	-1	99	-1	0	-2	x
CCc1cc(=O)oc2cc(C)cc(OC(=O)c3ccco3)c12	-20	2	5	58*	-3	-1	78*
COc1cccc(N2C(=O)Nc3ccc(Br)cc3C2(O)C(=O)NCCN(C)C)c1 (stereo not drawn)	-2	3	-12	-6	1	-1	x
C(=N\Nc1nc2ccccc2[nH]1)/c1c[nH]c2ccccc12	-67	3	90	41*	0	4	92*
COCCn1c(C)cc(C(=O)CSc2ccc(NC(C)=O)cc2)c1C	3	4	-12	2	1	0	x
COCCCn1c(SCC(=O)NC2CCS(=O)(=O)C2)nnc1-c1ccc(Cl)cc1 (stereo not drawn)	-16	2	7	-4	i	-4	x
NC(=O)c1ccsc1NC(=O)COC(=O)Cc1ccccc1Cl	-14	0	-1	20	-1	-5	x
Cn1c(O)c(/C=N/NC(=O)c2cc3ccccc3cc2O)c2ccccc21	-26	1	-6	47*	1	u	22
O=C(Nc1cc([N+](=O)[O-])ccc1O)c1ccc2c(c1)C(=O)N(Cc1ccco1)C2=O	-12	-1	-5	13	i	12*	x
Cc1nc2ccc(N)cc2c(=O)n1Cc1ccc(Cl)cc1	-8	0	2	-9	0	-1	x
COc1cc(OC)cc(C(=O)N[C@H](C(=O)OCC(=O)Nc2ccc(C(C)C)cc2)C(C)C)c1	-6	-4	-3	-27	0	2	x
Cc1cc(NS(=O)(=O)c2ccc(Nc3nc(-c4sc(NC(=O)c5ccccc5)nc4C)cs3)cc2)no1	x	0	11	63*	x	x	50*
CCOC(=O)c1sc(NN=C(C(=O)OC)C(=O)OC)c(C(=O)OCC)c1C	-21	-3	3	-7	0	0	x
O=C(Cc1ccccc1)NC1CCCCC1	x	x	x	x	0	1	x
O=C(COC(=O)c1cccnc1)NC1CCCc2ccccc21 (stereo not drawn)	-9	x	x	x	i	-2	x
O=C1c2c(O)cccc2Cc2cccc(O)c21	-48	-2	-1	58*	0	-4	27
C[C@@H](NC(=O)Cn1ccc(N)nc1=O)c1cccc2ccccc12	-6	1	6	-2	0	0	x
CC1(C)SC(C)(C)N(C=O)C1C(=O)O (stereo not drawn)	-11	x	x	x	i	0	x
COC(=O)c1ccc2nc(Nc3nc4ccc(F)cc4s3)sc2c1	81*	1	62	-38	-1	-4	x
COc1cc(/C=C2/C(=O)NN(c3ccc(Cl)c(Cl)c3)C2=O)cc([N+](=O)[O-])c1O	x	4	41	-2	i	28*	x
SMILES	PrP 5UTR inh	UGM FP inh	Mtb betalactam	Rv3671c protease	BH1578 lux ind	FadD28 FP inh	Rv3671c cf
O=[N+]([O-])c1cc(C(F)(F)F)cc([N+](=O)[O-])c1NCCNC(=S)Nc1ccc(Cl)c(Cl)c1	-18	1	92	-50	-1	-4	x
Nc1ccc2nc(-c3ccc(-c4nc5ccc(N)cc5[nH]4)cc3)[nH]c2c1	x	4	-2	39*	x	x	50*
CCNc1cc(O)ccc1C	-14	4	-2	63*	0	4	11
Cc1cc(N)ccc1N1CCCC1	-19	-3	-6	21	i	2	x
O=[N+]([O-])c1ccc(NCc2ccccc2)c2nonc12	x	7	6	49*	x	x	43*
O=C(Nc1ccc2c(c1)OCO2)Nc1ccc2c(c1)OCO2	-46	3	3	1	i	0	x
Cc1ccc2oc(=O)n(CC(=O)OCCC(C)C)c2c1	-11	-5	-1	-3	i	0	x
Cc1nc2ccccc2n2c(O)c(CC(=O)O)cc12	-12	0	8	53*	-1	14*	5
CC(C)(C)c1ccc(Oc2coc3cc(OCC(=O)O)ccc3c2=O)cc1	-5	1	-4	49*	0	-3	-11
CC(=O)c1ccc(NC(=O)Nc2ccc(NS(=O)(=O)c3ccc(C)cc3)cc2)cc1	-9	5	-10	-106	0	11*	x
Cc1cc(N)ccc1-n1c(C)ccc1C	-16	2	3	83*	0	4	1
CC1=C(C(N)=O)C(c2ccccc2)n2nc(-c3cccc(C)c3)nc2N1 (stereo not drawn)	-7	-1	-3	65*	0	-2	60*
Cc1cc(C)n2nc(SCC(=O)N/N=C/c3ccccn3)nc2n1	-18	1	1	76*	0	-1	-6
CC(=O)c1ccc([N+](=O)[O-])cc1	-1	1	-5	-1	0	-2	x
Cc1cc(OC(=O)c2ccco2)c2c(C)cc(=O)oc2c1	-17	0	0	47*	-1	0	74*
COc1ccc(NC(=O)CN(C)C(=O)c2ccc(S(=O)(=O)Nc3ccccc3C)cc2)cc1	-11	x	x	x	0	-2	x
Cc1cc(C)c(C)c(S(=O)(=O)NC(C(=O)NCCc2ccco2)C(C)C)c1C (stereo not drawn)	-25	2	0	-14	i	-2	x
Cc1cc(C)nc(SSc2nc(C)cc(C)n2)n1	-17	0	-1	-2	0	-3	x
COc1cccc(CNC(=O)c2ccc(NC(=O)C3=CSCCO3)cc2)c1	-14	-3	8	61*	i	-3	-6
Cc1ccc(-n2c(SCC(=O)Nc3ccc4c5c(cccc35)CC4)nc(O)cc2=O)cc1	-17	2	3	45*	2	-2	-8

Screening results from PubChem.
